# From PubChem BioAssay
# Most compounds without a hit are left out; they make up all but 10% or so of the library.
# SW480 rerep = A quantitative high throughput screen for small molecules that induce DNA re-replication in SW480 colon adenocarcinoma cells; Potency, µM (highest dose often 46.1 µM), hits mostly activators; 340,000 tested, 1.8% active; AID 624297, 2012; SW480 DNA re-replication, Hoechst DNA content imaging, 48 h; also: nearly all actives have a fitted effect of over 55% in size
#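 Per well, 250 cells were exposed to pinned compound for 48 hr. Nuclear DNA was visualised with Hoechst (40 min, 37 C) and total object intensity recorded by fluorescence scanning.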
# VP16 counter = VP16 counterscreen qHTS for inhibitors of ROR gamma transcriptional activity. 310,000 tested, 3.5% active. Potency, µM (titrated, usually from 53.6 µM), usual class: inhibitors. Drosophila S2 Gal4-VP16 UAS-luciferase, luminescence, 20 h;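 also: Gal4-VP16 expression switched on by copper sulfate through the metallothionein promoter; nearly all actives have a fitted effect of over 50% in size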
# MCF10A rereplic = A quantitative high throughput screen for small molecules that induce DNA re-replication in MCF 10a normal breast cells. MCF 10A DNA re-replication, Hoechst nuclear intensity, 48 h. Potency, µM (doses to about 46.1 µM), actives largely listed as activators. 350,000 tested, 2.9% active; also: nearly all actives have a fitted effect of over 50% in size
# KB-V1 cytotox = qHTS assay for MDR1-selective chemotherapeutics: Primary screen using the drug-selected MDR subline cells KB-V1; KB-V1 MDR cells viability, CellTiter-Glo, 72 h; Potency, µM (top dose mostly 46.1 µM), actives largely listed as cytotoxic; 400,000 tested, 3.4% active; AID 1347076, 2019; also: nearly all actives have a fitted effect of over 60% in size
#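 KB-V1, DMEM (no phenol red) + 10% FBS; cpd pin-transferred, titration series; 72 h, 37 degrees C; CellTiter-Glo, luminescence. Data normalized, curve-fit.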
# KB-3-1 tox = qHTS assay for MDR1-selective chemotherapeutics: Primary screen using the parental adenocarcinoma cell KB-3-1; KB-3-1 viability, CellTiter-Glo ATP luminescence, 72 h; Potency, µM (series often up to 46.1 µM), most hits filed as cytotoxic; 400,000 tested, 1.4% active; also: nearly all actives have a fitted effect of over 60% in size
#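 KB-3-1 parental drug-naive adenocarcinoma cells in DMEM/10% FBS, incubated 72 h at 37 C with pin-transferred compounds across a concentration series. Viability by CellTiter-Glo luminescence; concentration-response curves fitted after normalization.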
# RORg inh = qHTS for inhibitors of ROR gamma transcriptional activity; Nuclear receptor ROR-gamma (Mus musculus), P51450; Drosophila S2 Gal4-RORgamma UAS-luciferase reporter, 20 h; Potency, µM (highest dose often 53.6 µM), most hits filed as inhibitors; 310,000 tested, 5.4% active; AID 2551, 2010; also: nearly all actives have a fitted effect of over 60% in size
# Target sequence (P51450 whole entry, looked up, the tested form may be a part): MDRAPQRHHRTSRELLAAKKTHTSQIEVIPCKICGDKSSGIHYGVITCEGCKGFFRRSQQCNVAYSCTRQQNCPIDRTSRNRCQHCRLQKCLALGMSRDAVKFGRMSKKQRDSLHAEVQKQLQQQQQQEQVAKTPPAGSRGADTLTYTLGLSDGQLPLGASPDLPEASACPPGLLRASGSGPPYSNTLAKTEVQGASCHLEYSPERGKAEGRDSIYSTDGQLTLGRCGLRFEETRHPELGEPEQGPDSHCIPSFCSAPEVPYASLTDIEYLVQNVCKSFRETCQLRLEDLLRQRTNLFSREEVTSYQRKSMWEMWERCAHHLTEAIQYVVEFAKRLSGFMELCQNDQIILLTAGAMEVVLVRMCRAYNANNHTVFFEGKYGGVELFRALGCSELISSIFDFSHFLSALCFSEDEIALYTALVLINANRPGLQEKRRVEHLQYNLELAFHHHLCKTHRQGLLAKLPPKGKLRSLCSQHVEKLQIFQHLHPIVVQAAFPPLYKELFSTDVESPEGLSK
#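 Compounds are pin-transferred onto Drosophila Schneider cells expressing a copper-inducible Gal4–ROR gamma transactivation domain fusion. After 1 hr, copper sulfate is added to 700 uM final; luciferase is read 20 hr later.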
# Hits are given with their value; - = inactive; ? = inconclusive; . = no result shown; ! = not confirmed by another sample; [ ] = remark or other dose. Calls follow the shape of the dose curve; as a rule, active = well fitted curve in the direction sought with a large enough effect; inconclusive = small, poorly fitted or top-dose-only effect, or another doubt; inactive = no such curve, though single readings can be large; an effect the other way counts as inactive or inconclusive.
SMILES,SW480 rerep,VP16 counter,MCF10A rereplic,KB-V1 cytotox,KB-3-1 tox,RORg inh
O=C(c1cc(-c2ccc(F)cc2)on1)N1CCCC1,-,-,-,?,-,14µM
CC(C)(C)[C@@H]1CCC(=O)N(CC[C@H](N=[N+]=[N-])c2ccccc2)CC1,-,-,21µM,21µM!,-,?
COc1ccc(N2CCN(C(=O)CSc3nnc4c(C)cc5cc(C)ccc5n34)CC2)cc1,-,-,-,5.8µM,-,?
CC1CCCCN1S(=O)(=O)c1ccc(S(=O)(=O)N2CCN(C)CC2)cc1 (stereo not given),-,-,-,-,-,-
COc1ccc(C2c3c(ncn(CCN4CCOCC4)c3=N)Oc3ccc4ccccc4c32)cc1 (stereo not given),?,-,?,14.6µM!,?,-
CCCCC/C=C\C[C@@H]1O[C@H]1C(O)/C=C\C/C=C\CCCC(=O)O (stereo not given in full),.,-,.,.,.,-
COc1ccc(N(C)S(=O)(=O)c2cccc(C(=O)Nc3nc4ccccc4[nH]3)c2)cc1,?,11µM,?,16µM,?,4µM
Cc1ccc2nc(-c3cccs3)c(Nc3ccc4c(c3)OCCO4)n2c1,.,.,.,-,-,.
O=C(NC1CCCCC1)C(c1ccco1)N(C(=O)c1csnn1)c1cccc(Cl)c1 (stereo not given),-,-,-,-,-,-
Cc1ccc(O)c(N=Nc2ccccc2)n1,-,2.8µM,-,-,-,1µM
CCOC(=O)Cn1nnnc1CN(Cc1ccccc1)Cc1cc2cc(CC)ccc2[nH]c1=O,?,-,10µM,-,-,-
COc1ccccc1-c1nnc(-c2ccc(C)cc2)o1,?,.,-,-,-,.
Cc1c(NC(=S)/C=C2\N(C)c3ccccc3C2(C)C)c(=O)n(-c2ccccc2)n1C,-,?,-,23.1µM,-,-
CCc1cccc(CC)c1NC(=O)COC(=O)C1(c2ccc(Cl)cc2)CCCC1,-,-,-,4.6µM,-,-
CCOC(=O)c1cc(S(=O)(=O)N2CCN(c3cccc(C)c3C)CC2)[nH]n1,.,.,.,-,-,.
CCN(CCCNC(=O)c1cn(CC)c2ccc(S(=O)(=O)N(C)C)cc2c1=O)c1cccc(C)c1,-,-,-,16µM,?,?
CCC(C)(C)C1CCC2(CC1)NC(=O)N(CC(=O)NCCc1ccc(OC)c(OC)c1)C2=O (stereo not given),-,.,-,16µM,?,.
CCCN1CCc2c(sc3nc(SCC)n(-c4ccccc4)c(=O)c23)C1,-,-,?,-,-,-
COc1ccc(NC(=O)COC(=O)CCOc2ccccc2C)cc1Cl,?,.,-,?,-,.
Cc1c(CC(=O)N2CCN(C(=O)C3COc4ccccc4O3)CC2)c(=O)oc2cc(O)c(Cl)cc12 (stereo not given),?,-,-,?,-,-
CCOC(=O)c1cnc2c(ccc3ccccc32)c1Nc1ccc(C(C)=O)cc1,.,.,.,16.4µM,?,.
Cn1c(SCC(=O)N2CCN(c3ccccc3)CC2)nnc1-c1ccncc1,-,-,-,-,-,-
O=C(NC1CCCCC1)N(Cc1nc2ccccc2c(=O)[nH]1)C1CCCCC1,-,-,-,-,-,-
CC(C)OC(=O)c1cn(-c2ccccc2)nc1-c1ccc2c(c1)OCCO2,-,-,?,7.3µM,-,-
Cc1ccc(-c2ccc(C(=O)O)c(C)n2)cc1,2.3µM,-,-,-,-,-
COc1cc(OC)cc(C2=Cc3ccc(OC)cc3C(CC(C)=O)N2c2ccc(C#CCCO)cc2)c1 (stereo not given),.,.,.,-,-,.
Cc1csc(NC(=O)CSCC(=O)O)c1-c1nc2ccccc2s1,-,8.91µM,-,-,-,-
CCOC(=O)N/N=C1/C[C@@H](O)[C@@H](O)[C@@H]2[C@@H]3C(=O)N(Cc4ccccc4)C(=O)[C@H]3CC[C@H]12,.,-[10 µM],.,.,.,-[10 µM]
